# PMC7862700, “An all-to-all approach to the identification of sequence-specific readers for epigenetic DNA modifications on cytosine”
# How the values were obtained:
# Test in all cases: DAPPL (digital affinity profiling via proximity ligation, sequencing); 10 mM Tris-HCl pH 7.5, 50 mM NaCl, 1 mM DTT, 4% glycerol, room temperature, 30 min; GST-TFs on glutathione beads, 16-mer random dsDNA library, 0.1% formaldehyde crosslink after washing; high values mean tight binding
# Conditions in all cases: protein: recombinant; tags: N-terminal GST; dsDNA, one strand shown
# FLI1 = biological target: T1, FLI1 (Homo sapiens, UniProt Q01543 1-452)
# T1 sequence: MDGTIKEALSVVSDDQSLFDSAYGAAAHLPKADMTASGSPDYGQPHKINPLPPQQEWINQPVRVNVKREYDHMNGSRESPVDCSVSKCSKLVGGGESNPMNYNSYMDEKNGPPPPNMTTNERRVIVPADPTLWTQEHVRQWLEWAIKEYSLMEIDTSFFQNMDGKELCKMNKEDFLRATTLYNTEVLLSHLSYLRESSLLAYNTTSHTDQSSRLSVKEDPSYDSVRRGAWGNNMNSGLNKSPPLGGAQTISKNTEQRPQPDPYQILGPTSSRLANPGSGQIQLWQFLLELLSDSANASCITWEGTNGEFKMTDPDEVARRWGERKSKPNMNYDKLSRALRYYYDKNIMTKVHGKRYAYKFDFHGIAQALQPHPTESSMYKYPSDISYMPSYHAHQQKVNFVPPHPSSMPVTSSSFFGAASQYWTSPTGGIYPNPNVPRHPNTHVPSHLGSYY
# Summary of the method: (§1)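 Human transcription factors fused to GST were expressed in yeast, captured on glutathione beads, given DNA barcodes and pooled with a GST-only negative control. Pools were incubated with 200 nmole of a 16-mer random double-stranded DNA library in Tris/NaCl/DTT/glycerol buffer at room temperature for 30 min. They were then washed, crosslinked with 0.1% formaldehyde, proximity-ligated (BsaI/T4 ligase, 1 h, 37 °C), PCR-amplified and sequenced on an Illumina NextSeq500. Binding signal is each 6-mer's read frequency for a factor divided by its frequency for the GST control.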
# EHF = biological target: T2, EHF (Homo sapiens, UniProt Q9NZC4 1-300)
# T2 sequence: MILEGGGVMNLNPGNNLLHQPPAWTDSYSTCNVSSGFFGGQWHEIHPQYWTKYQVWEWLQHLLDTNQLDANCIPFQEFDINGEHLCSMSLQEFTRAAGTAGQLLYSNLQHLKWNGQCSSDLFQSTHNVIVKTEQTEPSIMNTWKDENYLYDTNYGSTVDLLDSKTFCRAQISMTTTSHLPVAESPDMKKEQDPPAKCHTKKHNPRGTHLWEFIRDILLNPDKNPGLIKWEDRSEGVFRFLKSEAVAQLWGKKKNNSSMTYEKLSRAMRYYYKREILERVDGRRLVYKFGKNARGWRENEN
# Summary of the method: as §1
# SPIB = SPIB (Homo sapiens, UniProt Q01892 1-262)
# Summary of the method: as §1
# ELK3 = biological target: T3, ELK3 (Homo sapiens, UniProt P41970 1-407)
# T3 sequence: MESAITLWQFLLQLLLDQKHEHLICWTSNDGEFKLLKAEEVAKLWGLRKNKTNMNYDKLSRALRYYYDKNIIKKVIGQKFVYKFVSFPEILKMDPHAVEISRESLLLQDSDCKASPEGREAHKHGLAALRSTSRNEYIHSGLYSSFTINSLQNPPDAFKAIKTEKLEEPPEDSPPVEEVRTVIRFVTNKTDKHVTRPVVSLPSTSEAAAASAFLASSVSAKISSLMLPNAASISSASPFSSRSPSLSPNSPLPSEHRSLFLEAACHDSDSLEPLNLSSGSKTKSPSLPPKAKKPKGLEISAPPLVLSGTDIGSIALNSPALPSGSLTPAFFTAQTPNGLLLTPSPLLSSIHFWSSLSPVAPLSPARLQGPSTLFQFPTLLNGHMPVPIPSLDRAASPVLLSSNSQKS
# Summary of the method: as §1
# ELF4 = ELF4 (Homo sapiens, UniProt Q99607 1-663)
# Summary of the method: as §1
# ELF3 = biological target: T4, ELF3 (Homo sapiens, UniProt P78545 1-371)
# T4 sequence: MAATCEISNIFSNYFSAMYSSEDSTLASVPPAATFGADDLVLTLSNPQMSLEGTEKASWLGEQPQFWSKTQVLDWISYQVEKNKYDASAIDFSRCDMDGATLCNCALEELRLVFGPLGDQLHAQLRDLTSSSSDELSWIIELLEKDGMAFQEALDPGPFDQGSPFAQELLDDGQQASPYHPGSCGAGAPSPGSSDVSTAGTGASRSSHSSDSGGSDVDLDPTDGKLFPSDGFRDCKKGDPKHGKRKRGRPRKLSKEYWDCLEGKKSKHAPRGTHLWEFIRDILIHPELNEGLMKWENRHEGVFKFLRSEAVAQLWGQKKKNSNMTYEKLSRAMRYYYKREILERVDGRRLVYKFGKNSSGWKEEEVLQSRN
# Summary of the method: as §1
# ERF = biological target: T5, ERF (Homo sapiens, UniProt P50548 1-548)
# T5 sequence: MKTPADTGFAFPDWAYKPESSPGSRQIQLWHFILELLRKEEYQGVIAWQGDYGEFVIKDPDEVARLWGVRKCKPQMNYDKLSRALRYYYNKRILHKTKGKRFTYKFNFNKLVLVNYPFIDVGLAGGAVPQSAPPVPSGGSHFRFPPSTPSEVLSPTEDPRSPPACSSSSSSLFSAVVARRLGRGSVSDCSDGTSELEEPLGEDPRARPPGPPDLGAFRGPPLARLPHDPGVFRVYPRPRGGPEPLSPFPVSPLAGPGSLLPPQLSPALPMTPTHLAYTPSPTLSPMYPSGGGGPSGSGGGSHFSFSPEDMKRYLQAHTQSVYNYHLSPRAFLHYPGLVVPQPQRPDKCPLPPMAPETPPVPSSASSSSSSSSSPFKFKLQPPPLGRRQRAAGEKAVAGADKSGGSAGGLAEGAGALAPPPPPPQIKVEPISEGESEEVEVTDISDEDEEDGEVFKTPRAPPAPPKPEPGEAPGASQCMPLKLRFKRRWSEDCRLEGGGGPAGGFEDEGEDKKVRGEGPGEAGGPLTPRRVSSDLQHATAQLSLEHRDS
# Summary of the method: as §1
# ETV7 = biological target: T6, ETV7 (Homo sapiens, UniProt Q9Y603 1-341)
# T6 sequence: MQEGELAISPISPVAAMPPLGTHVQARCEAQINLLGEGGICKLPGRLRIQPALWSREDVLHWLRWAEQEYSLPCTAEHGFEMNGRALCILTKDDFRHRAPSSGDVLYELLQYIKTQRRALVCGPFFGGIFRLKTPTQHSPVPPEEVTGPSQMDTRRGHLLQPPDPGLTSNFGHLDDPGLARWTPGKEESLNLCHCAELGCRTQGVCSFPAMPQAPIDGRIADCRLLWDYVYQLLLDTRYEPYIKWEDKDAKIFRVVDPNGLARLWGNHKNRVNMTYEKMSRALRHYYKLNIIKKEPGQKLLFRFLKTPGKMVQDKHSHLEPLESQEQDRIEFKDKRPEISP
# Summary of the method: as §1
# ETV3 = biological target: T7, ETV3 (Homo sapiens, UniProt P41162-2 1-143)
# T7 sequence: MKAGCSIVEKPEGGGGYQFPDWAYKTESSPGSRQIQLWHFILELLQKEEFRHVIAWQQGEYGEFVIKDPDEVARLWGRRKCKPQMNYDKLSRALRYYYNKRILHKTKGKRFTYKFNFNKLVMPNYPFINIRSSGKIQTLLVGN
# Summary of the method: as §1
# Chain of SPIB (Q01892 whole entry): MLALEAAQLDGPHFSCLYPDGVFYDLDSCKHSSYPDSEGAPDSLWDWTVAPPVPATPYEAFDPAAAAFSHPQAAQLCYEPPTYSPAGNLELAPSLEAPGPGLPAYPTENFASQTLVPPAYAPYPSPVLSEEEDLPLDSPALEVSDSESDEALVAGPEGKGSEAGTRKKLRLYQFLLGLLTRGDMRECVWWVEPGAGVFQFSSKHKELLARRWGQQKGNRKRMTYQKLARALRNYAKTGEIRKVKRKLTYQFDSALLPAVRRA
# Chain of ELF4 (Q99607 whole entry): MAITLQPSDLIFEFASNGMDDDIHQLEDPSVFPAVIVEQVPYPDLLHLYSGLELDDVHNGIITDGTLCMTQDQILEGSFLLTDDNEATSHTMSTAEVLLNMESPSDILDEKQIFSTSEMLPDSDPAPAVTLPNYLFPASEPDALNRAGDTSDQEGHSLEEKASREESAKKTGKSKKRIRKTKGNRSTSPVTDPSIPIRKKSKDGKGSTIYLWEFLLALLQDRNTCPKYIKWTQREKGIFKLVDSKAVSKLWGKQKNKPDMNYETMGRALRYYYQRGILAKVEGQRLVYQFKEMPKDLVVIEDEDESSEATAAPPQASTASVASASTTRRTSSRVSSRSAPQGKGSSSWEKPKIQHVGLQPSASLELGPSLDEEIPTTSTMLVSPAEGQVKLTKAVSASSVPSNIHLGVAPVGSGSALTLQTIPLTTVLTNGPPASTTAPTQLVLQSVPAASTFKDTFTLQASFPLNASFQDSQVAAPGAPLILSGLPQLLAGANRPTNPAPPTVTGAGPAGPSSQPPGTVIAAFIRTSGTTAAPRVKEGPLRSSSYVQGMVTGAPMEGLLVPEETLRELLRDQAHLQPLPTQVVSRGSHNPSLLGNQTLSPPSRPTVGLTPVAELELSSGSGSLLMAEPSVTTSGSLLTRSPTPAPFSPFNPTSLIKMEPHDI
sequence,measurement,setting,value
AGTTTT,binding signal,FLI1,"1.05 fold enrichment (6-mer frequency, TF over GST control)"
same,binding signal,EHF,"1.02 fold enrichment (6-mer frequency, TF over GST control)"
same,binding signal,SPIB,"1.08 fold enrichment (6-mer frequency, TF over GST control)"
same,binding signal,ELK3,"1.14 fold enrichment (6-mer frequency, TF over GST control)"
same,binding signal,ELF4,"1.04 fold enrichment (6-mer frequency, TF over GST control)"
same,binding signal,ELF3,"1.01 fold enrichment (6-mer frequency, TF over GST control)"
same,binding signal,ERF,"1.09 fold enrichment (6-mer frequency, TF over GST control)"
same,binding signal,ETV7,"1.02 fold enrichment (6-mer frequency, TF over GST control)"
same,binding signal,ETV3,"1.07 fold enrichment (6-mer frequency, TF over GST control)"
